What all share (conditions): 25 µM; exposure: 24-48 hpf
Assay [1] has as its system Danio rerio Tg(wt1b:EGFP) embryo, pronephros. As to the kind of experiment: glomerular separation, fold change vs DMSO control; higher = glomeruli further apart (abnormal). Summed up:
(§1)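 Distances and angles describing the pronephros were computed by a Fiji macro from 16 reference points set manually on maximum projections of dorsal images. These images came from dechorionated Tg(wt1b:EGFP) zebrafish embryos held in agarose-filled 96-well plates after exposure to 25 μM compound in 0.5% DMSO, in HEPES-buffered E3 with 0.003% PTU, from 24 to 48 hpf at 28.5°C. Any value more than 2 SD from the feature mean was excluded. Features are stated as fold change relative to the mean of same-day DMSO-treated embryos.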

Assay [2] shares this test system. Kind of assay: glomerular width (mean of left and right), fold change vs DMSO control; higher = wider glomerulus. Summed up:
as §1

Assay [3] has the same test system. As to the kind of experiment: fraction of imaged embryos annotated as normal kidney; higher = less nephrotoxic; extreme values may be limits of the assay. Summed up: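 The read-out is the proportion of embryos in each treatment manually annotated as normal-kidney. Exposure ran from 24 to 48 hpf at 28.5°C in 12-well plates, using dechorionated Tg(wt1b:EGFP) zebrafish embryos in 5 mM HEPES-buffered E3 with 0.003% PTU, 0.5% DMSO and 25 μM compound. For imaging, larvae were anaesthetised with tricaine, positioned dorsally in agarose-filled 96-well plates and captured by widefield fluorescence (470 nm, 10 z-slices), with scoring done on maximum projections.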

The test system is the same in assay [4]. Kind of assay: pronephric angle neck segment to proximal convoluted tubule (mean of left and right), fold change vs DMSO control; higher = larger pronephric angle. Summed up: as §1

Structures can show the parent of a compound that is named as a salt. ± gives the standard deviation or the standard deviation of the averaged measurements.

Take `Nc1ccn([C@@H]2O[C@H](CO)[C@@H](O)[C@@H]2O)c(=O)n1` [Cytarabine]: the glomerular separation in assay [1] worked out at 0.773 ± 0.16. Also, the glomerular width in assay [2] was found to be 1.06 ± 0.016. Also, the “fraction of imaged embryos annotated as normal kidney” value (“fraction of imaged embryos annotated” for short) in assay [3] came out at 0.917. Also, in assay [4], the “pronephric angle neck segment” value turned out to be 0.998 ± 0.015.
Regarding `COc1ccc(C(Cl)=C(c2ccc(OC)cc2)c2ccc(OC)cc2)cc1` [Chlorotrianisene], in assay [1], the glomerular separation worked out at 0.709 ± 0.16. The glomerular width in assay [2] worked out at 1.028 ± 0.007. In addition, the “fraction of imaged embryos annotated” value in assay [3] turned out to be 1. Further, in assay [4], the “pronephric angle neck segment” value is 0.953 ± 0.013.
On the same counts, the results for `CC(=O)[C@@]1(O)CC[C@H]2[C@@H]3C[C@H](C)C4=CC(=O)C=C[C@]4(C)[C@@]3(F)[C@@H](O)C[C@@]21C` [Fluorometholone] are 1.11 ± 0.27, 1.174 ± 0.0086, 0.417 and 0.997 ± 0.035.
The corresponding values for `CN(C)CCOC(c1ccccc1)c1ccccc1` [Diphenhydramine hydrochloride] are 0.907 ± 0.28, 1.03 ± 0.0021, 0.75 and 0.942 ± 0.016.
Turning to `OC(CCN1CCCC1)(c1ccccc1)C1CCCCC1` (stereo unspecified) [Procyclidine hydrochloride], the glomerular separation in assay [1] turned out to be 0.639 ± 0.26. For the same compound, in assay [2], the glomerular width came out at 1.1 ± 0.013. In addition, the “fraction of imaged embryos annotated” value in assay [3] turned out to be 0.833. Further, the “pronephric angle neck segment” value in assay [4] was 0.954 ± 0.035.
The corresponding values for `Nc1nc(=O)c2c([nH]1)NC[C@@H](CNc1ccc(C(=O)N[C@@H](CCC(=O)O)C(=O)O)cc1)N2C=O` [Folinic acid calcium salt] are 0.989 ± 0.3, 1.01 ± 0.016, 0.583 and 0.979 ± 0.042.
The corresponding values for `CCN(Cc1ccncc1)C(=O)C(CO)c1ccccc1` (stereo unspecified) [Tropicamide] are 0.966 ± 0.68, 1.08 ± 0.027, 0.75 and 0.987 ± 0.052.
On the same counts, the results for `CO/N=C(\C(=O)N[C@@H]1C(=O)N2C(C(=O)O)=C(COC(N)=O)CS[C@H]12)c1ccco1` [Cefuroxime sodium salt] are 1.05 ± 0.35, 0.997 ± 0.025, 1 and 0.985 ± 0.025.
For `Clc1ccc(Cn2c(CN3CCCC3)nc3ccccc32)cc1` [Clemizole hydrochloride], the glomerular separation in assay [1] came to 1.13 ± 0.35. In assay [2], this compound returned a glomerular width of 1.03 ± 0.036. Further, in assay [3], the “fraction of imaged embryos annotated” value was determined as 0.545. Further, in assay [4], the “pronephric angle neck segment” value amounted to 1.02 ± 0.08.

The values above are taken from the supplement of paper PMC7366291.
